The nature of experiment [1]: A CellTox Green Cytotoxicity Assay to monitor cytotoxicity in HepG2 cells - 8 hour (AID 1224890). Further: nearly all actives have a fitted effect of over 45% in size. An outline of the steps: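 Using 1536-well format, dye-containing HepG2 suspension was seeded, allowed 5 h at 37 C/5% CO2, dosed by pintool with compounds, positive and negative controls, and imaged for fluorescence across 40 h.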
Experiment [2] is described as follows: qHTS assay to identify small molecule antagonists of the estrogen receptor alpha (ER-alpha) signaling pathway using the BG1 cell line in the presence of 0.1 nM 17-beta-estradiol - cell viability counter screen (AID 1259241). Further: nearly all actives have a fitted effect of over 40% in size. Further: potency means the concentration at half of the fitted maximal effect. Put shortly:
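Following 5 days in phenol red-free medium with charcoal-stripped serum, VM7Luc4E2 cells received test compounds alongside 0.1 nM 17beta-estradiol (final) at 37C for 22 hr. Live cells were then quantified via protease-substrate fluorescence.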
On the technique in general: Quantitative high-throughput screening tests each substance at several concentrations.

Experiment [3] can be described thus: qHTS assay to identify small molecule antagonists of the androgen receptor (AR) signaling pathway using the MDA cell line in the presence of 0.5 nM R1881 - cell viability counter screen (AID 1259242). Further: nearly all actives have a fitted effect of over 45% in size. Further: potency means the concentration at half of the fitted maximal effect. Put shortly:
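Viability of MDA-kb2 cells was multiplexed with the luciferase AR readout; after 16 hr with compounds and R1881 at 0.5 nM final, CellTiter-Fluor fluorescence was recorded.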

In experiment [4] the target is Estrogen receptor (Homo sapiens) (UniProt P03372). Put plainly: qHTS assay to identify small molecule antagonists of the estrogen receptor alpha (ER-alpha) signaling pathway using the BG1 cell line in the presence of 0.1 nM 17-beta-estradiol (AID 1259244). Further: nearly all actives have a fitted effect of over 50% in size. Further: potency means the concentration at half of the fitted maximal effect. An outline of the steps:
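Estradiol at 0.1 nM (final) stimulates the endogenous ER-alpha of VM7Luc4E2 cells carrying an ERE-driven luciferase; compounds are co-incubated 22 h at 37C and luciferase output quantified by luminescence.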

Experiment [5] is described as follows: qHTS assay to identify small molecule phospholipidosis (PLD) inducers (AID 1259344; active means well fitted curve in the direction sought with a large enough effect; an effect the other way counts as inactive or inconclusive). An outline of the steps: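 Fluorescent phospholipid staining (LipidTOX Red) measured by automated microscopy in fixed HepG2 cells after 24 h treatment; nuclei counterstained with Hoechst 33342; amiodarone as reference inducer.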
The nature of experiment [6]: qHTS assay to identify small molecule HDAC inhibitors (AID 1259364).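 Further: wild-type HCT-116 cells with endogenous class I/II HDAC activity; top concentration of the series differs between compounds; nearly all actives have a fitted effect of over 45% in size.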 Put shortly:
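Read-out: luminescence of HDAC-Glo I/II reagent, 30 min RT, reflecting class I/II deacetylase activity in whole HCT-116 cells pre-exposed 2 h to DMSO-dissolved compounds.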

Experiment [7] can be described thus: qHTS assay to identify small molecule HDAC inhibitors - cell viability counter screen (AID 1259365). Further: series mostly up to about 92 µM; nearly all actives have a fitted effect of over 50% in size. An outline of the steps:
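HCT-116 wild-type, overnight attachment; 2hr drug exposure, 37C; CellTiter-Glo luminescent ATP readout after 30min RT.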

The nature of experiment [8]: qHTS assay to identify small molecule agonists of the sonic hedgehog signaling (Shh) pathway - cell viability counter screen (AID 1259366). Further: nearly all actives have a fitted effect of over 50% in size. Put shortly: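 Compounds in DMSO were pin-transferred onto 3T3 Gli1-Luc cells that had settled 4hr; plates then stood 24hr at 37C and 5% CO2. One hour before the end, CellTiter-Fluor was added and fluorescence recorded.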
The nature of experiment [9]: qHTS assay to identify small molecule antagonists of the sonic hedgehog signaling (Shh) pathway - cell viability counter screen (AID 1259367). Further: nearly all actives have a fitted effect of over 55% in size. An outline of the steps:
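Using CellTiter-Fluor, viability of Gli1-Luc reporter 3T3 cells is read by fluorescence in the wells used for the Shh luciferase assay. Treatment lasts 23 hr with conditioned medium, then reagent 1 hr at 37C.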

Experiment [10] addresses Androgen receptor (Homo sapiens) (UniProt P10275). Kind of experiment: qHTS assay to identify small molecule antagonists of the androgen receptor (AR) signaling pathway using the MDA cell line in the presence of 0.5 nM R1881 (AID 1259243). Further: nearly all actives have a fitted effect of over 50% in size. Further: potency means the concentration at half of the fitted maximal effect. Put shortly: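 Reporter cells cultured without CO2 receive test chemicals, then 0.5 nM R1881 final; after 16 hr at 37C, ONE-Glo is added and light output recorded.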

A number with no mark means an inactive call. Results filed as inconclusive are left out. Active and inactive are the calls of the source. Unless noted, the call rests on the fitted dose curve; in most records, active means well fitted curve in the direction sought with a large enough effect in the repeat runs; inconclusive means weak or mixed curves; inactive means no such curve, though single readings can be large; an effect the other way counts as inactive or inconclusive.
On the % scale 0 is the no-effect control and ±100 the full control effect.

Estrogen receptor (Homo sapiens), sequence (P03372 whole entry, looked up): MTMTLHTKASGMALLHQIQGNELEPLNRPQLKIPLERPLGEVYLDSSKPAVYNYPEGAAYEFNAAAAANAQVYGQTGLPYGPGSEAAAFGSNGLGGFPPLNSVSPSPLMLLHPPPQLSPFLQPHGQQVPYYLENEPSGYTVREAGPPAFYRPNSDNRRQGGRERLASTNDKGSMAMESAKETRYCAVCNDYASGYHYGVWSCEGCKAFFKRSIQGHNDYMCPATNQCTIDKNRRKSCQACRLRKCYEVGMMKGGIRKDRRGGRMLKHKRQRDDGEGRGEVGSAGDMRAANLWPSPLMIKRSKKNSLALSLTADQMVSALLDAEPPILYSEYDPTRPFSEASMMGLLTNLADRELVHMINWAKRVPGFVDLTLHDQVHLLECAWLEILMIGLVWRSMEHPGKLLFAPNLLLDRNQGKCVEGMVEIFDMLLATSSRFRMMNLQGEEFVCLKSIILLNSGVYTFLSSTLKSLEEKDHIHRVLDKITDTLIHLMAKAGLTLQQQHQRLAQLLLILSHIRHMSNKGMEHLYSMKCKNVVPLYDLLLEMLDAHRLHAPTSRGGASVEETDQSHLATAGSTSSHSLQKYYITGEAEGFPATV
Androgen receptor (Homo sapiens), sequence (P10275 whole entry, looked up): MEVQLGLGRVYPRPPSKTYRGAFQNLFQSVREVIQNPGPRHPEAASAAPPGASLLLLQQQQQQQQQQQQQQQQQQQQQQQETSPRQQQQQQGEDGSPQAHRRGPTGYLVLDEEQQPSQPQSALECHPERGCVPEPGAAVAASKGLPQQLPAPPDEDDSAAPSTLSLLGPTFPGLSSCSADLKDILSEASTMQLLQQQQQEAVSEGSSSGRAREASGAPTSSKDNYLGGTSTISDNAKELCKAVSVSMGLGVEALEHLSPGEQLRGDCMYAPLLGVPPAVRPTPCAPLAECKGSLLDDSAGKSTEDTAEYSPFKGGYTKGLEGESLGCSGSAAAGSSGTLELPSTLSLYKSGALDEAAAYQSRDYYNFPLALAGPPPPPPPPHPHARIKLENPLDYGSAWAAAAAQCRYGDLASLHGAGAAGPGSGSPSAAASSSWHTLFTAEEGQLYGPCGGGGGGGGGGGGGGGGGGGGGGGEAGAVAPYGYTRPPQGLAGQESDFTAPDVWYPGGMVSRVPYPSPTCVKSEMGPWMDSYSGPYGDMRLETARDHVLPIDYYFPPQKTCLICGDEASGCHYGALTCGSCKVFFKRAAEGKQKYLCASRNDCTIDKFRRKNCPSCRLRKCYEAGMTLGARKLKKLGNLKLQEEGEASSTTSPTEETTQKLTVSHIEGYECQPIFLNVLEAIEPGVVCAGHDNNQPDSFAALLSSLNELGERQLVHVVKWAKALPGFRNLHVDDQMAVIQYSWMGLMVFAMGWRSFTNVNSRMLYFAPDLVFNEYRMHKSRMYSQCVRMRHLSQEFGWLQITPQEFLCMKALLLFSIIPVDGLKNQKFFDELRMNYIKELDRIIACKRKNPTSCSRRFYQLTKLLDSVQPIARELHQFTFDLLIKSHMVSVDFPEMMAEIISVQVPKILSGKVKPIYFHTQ

Regarding `CC(C)(C)C(=O)C(Oc1ccc(Cl)cc1)n1ccnc1` (stereo unspecified), the Potency result in [1], in experiment [2], in experiment [3], in experiment [4], in experiment [6] and in experiment [7] was “inactive” each time. The Potency result in experiment [8] and in [9] was “inactive” each time. Besides, in experiment [5], the compound was classed as inactive.
In the case of `CC1CN(c2cc3c(cc2F)c(=O)c(C(=O)O)cn3-c2ccc(F)cc2F)CCN1` (stereo unspecified), the cytotoxicity increase in [1] was -0.506% [at 6.97 µM]. The activity change, negative = cytotoxicity is 6.15% [at 8.39 µM] in [2] and -1.14% [at 8.39 µM] in [7]. The viability change, negative = cytotoxic in [3] was 6.65% [at 8.39 µM]; in experiment [8], -8.68% [at 8.39 µM]. The activity change, negative = inhibition in experiment [4] was -1% [at 8.39 µM]; in experiment [6] it was -3.12% [at 8.39 µM]. Moreover, the compound was classed as inactive in experiment [5].
On to `CC(=O)[C@H]1CC[C@H]2[C@@H]3C=CC4=CC(=O)CC[C@@]4(C)[C@@H]3CC[C@]12C`, for which the Potency result in experiment [1], in experiment [2], in experiment [3], in experiment [4], in [6] and in [7] was “inactive” throughout. For the same compound, the Potency result in experiment [8] and in experiment [9] was “inactive” throughout. The outcome in experiment [5] was inactive.
As for `CCC1(C)CC(=O)NC1=O` (stereo unspecified), the Potency entry in experiment [1], in [2], in experiment [3], in experiment [4], in experiment [6] and in experiment [7] was “inactive” throughout. Moreover, the Potency entry in experiment [8] and in [9] was “inactive” throughout. Moreover, the outcome in [5] was inactive.
In the case of `CC(=O)OCC(=O)[C@@]12OC(C)(C)O[C@@H]1C[C@H]1[C@@H]3C[C@H](F)C4=CC(=O)C=C[C@]4(C)[C@@]3(F)[C@@H](O)C[C@@]12C`, the Potency result in [1], in experiment [2], in experiment [3], in experiment [4], in experiment [6] and in experiment [7] was “inactive” each time. In addition, the Potency result in experiment [8] and in experiment [9] was “inactive” each time. Moreover, the compound was classed as inactive in experiment [5].
Regarding `COC(=O)c1cc(S(N)(=O)=O)ccc1OC`, the Potency entry in experiment [1], in [2], in experiment [3], in experiment [10], in experiment [4] and in experiment [7] was “inactive” throughout. For the same compound, the Potency result in experiment [8] and in experiment [9] was “inactive” each time.
With `CCCC(=O)O[C@]1(C(=O)COC(=O)CC)CC[C@H]2[C@@H]3CCC4=CC(=O)CC[C@]4(C)[C@H]3[C@@H](O)C[C@@]21C`, the cytotoxicity increase in experiment [1] was -2.4% [at 15.8 µM]. For the same compound, the activity change, negative = cytotoxicity is 7.4% [at 19 µM] in experiment [2] and -1.94% [at 19 µM] in experiment [7]. Moreover, the viability change, negative = cytotoxic in experiment [3] was 0.0902% [at 19 µM]; in experiment [8], 2.28% [at 19 µM]; in [9], -1.17% [at 19 µM]. For the same compound, the activity change, negative = inhibition in experiment [4] is 31.4% [at 19 µM]; in experiment [6], -0.144% [at 19 µM]. Further, in [5], the PLD induction is -3.36% [at 7.66 µM].
`COc1cc2c(cc1OC)-c1cc(=Nc3c(C)cc(C)cc3C)n(C)c(=O)n1CC2`: the Potency result in experiment [1], in experiment [2], in [3], in experiment [4], in experiment [6] and in experiment [7] was “inactive” in each case. Also, the Potency result in [8] is “inactive”. Besides, the compound was called inactive in experiment [5].
For `O=C(CCCCCCCCC#CI)Oc1ccccc1`, the Potency entry in [1], in [2], in experiment [3], in [10], in experiment [6] and in [7] was “inactive” throughout. The Potency result in experiment [8] and in experiment [9] was “inactive” throughout. The PLD induction in [5] is 8.17% [at 7.66 µM].
As to `O=C(CCC1CCN(Cc2ccccc2)CC1)c1ccc2c(c1)NCCCC2`, the Potency result in experiment [1], in experiment [2], in experiment [3], in experiment [6], in experiment [7] and in [8] was “inactive” each time. Moreover, in [9], the Potency entry is “inactive”. Further, the figures for the Potency in experiment [10] and in [4] were 29.8 µM (active) and 26.6 µM (active), respectively. Also, in [5], the result was inactive.
For the compound `O=C(O)C(Cc1cc(I)c(O)c(I)c1)c1ccccc1` (stereo unspecified), the Potency entry in experiment [1], in experiment [2], in experiment [3], in experiment [4], in experiment [6] and in experiment [7] was “inactive” throughout. Also, the Potency result in experiment [8] and in experiment [9] was “inactive” in each case. Moreover, the compound was called inactive in experiment [5].
On to `O=C(NCCCN1CCOCC1)c1ccc(Cl)cc1`, for which the Potency result in experiment [1], in experiment [2], in [3], in experiment [4], in experiment [6] and in experiment [7] was “inactive” in each case. Also, the Potency result in experiment [8] was “inactive”. The call in experiment [5] was inactive.
Turning to `O=C(O)Cc1ccc(-c2ccccc2)cc1`, the Potency entry in experiment [1], in [2], in [3], in experiment [4], in [7] and in experiment [8] was “inactive” throughout. The result in experiment [5] was inactive.
For the compound `CCCOC(=O)c1ccc(C(=O)OCCC)nc1`, the Potency result in experiment [1], in experiment [2], in experiment [3], in [10], in experiment [4] and in experiment [7] was “inactive” in each case. For the same compound, the Potency result in experiment [8] and in [9] was “inactive” in each case.
Turning to `Nc1c(I)cc(I)c(C(=O)N(CCC(=O)O)c2ccccc2)c1I`, the Potency result in experiment [1], in experiment [2], in experiment [3], in experiment [10], in experiment [7] and in [8] was “inactive” each time.
In the case of `CN1CCN(c2c(F)cc3c(=O)c(C(=O)O)cn4c3c2OCN4C)CC1`, the cytotoxicity increase in experiment [1] was -3.25% [at 15.8 µM]. Further, the activity change, negative = cytotoxicity in experiment [2] was 0.712% [at 19 µM]; in experiment [7], -3.29% [at 19 µM]. In addition, the results for the viability change, negative = cytotoxic in [3], in experiment [8] and in experiment [9] were 0.172% [at 19 µM], 2.32% [at 19 µM] and -1.18% [at 19 µM], respectively. Besides, the figures for the activity change, negative = inhibition in experiment [4] and in [6] were 2.06% [at 19 µM] and 8.76% [at 19 µM], respectively. Moreover, the compound was called inactive in experiment [5].
Consider `CC(C)(C)CC(C)(C)c1ccc(OCCO)cc1`, for which the Potency entry in experiment [1] and in experiment [6] was “inactive” in each case. Also, the Potency is 54.2 µM (active) in experiment [2], 48.3 µM (active) in [3] and 10.8 µM (active) in experiment [4]. Besides, the compound was classed as inactive in experiment [5].
With `CCCCCC=CCC=CCCCCCCCC(=O)OCC`, the Potency result in experiment [1], in experiment [2], in experiment [3], in experiment [4], in experiment [6] and in experiment [7] was “inactive” each time. Also, the Potency entry in experiment [8] and in [9] was “inactive” throughout. Also, the result in experiment [5] was inactive.
On to `CCOC(=O)[C@@H](C)Oc1ccc(Oc2nc3ccc(Cl)cc3o2)cc1`, for which the Potency result in [1], in [2], in experiment [3], in experiment [10], in experiment [7] and in experiment [8] was “inactive” each time. Further, in experiment [9], the Potency result was “inactive”.
`CCc1nn(CCCN2CCN(c3cccc(Cl)c3)CC2)c(=O)n1CCOc1ccccc1`: the Potency entry in [1], in [2], in [6], in experiment [7], in [8] and in experiment [9] was “inactive” each time. Also, the figures for the Potency in experiment [3] and in experiment [4] were 26.6 µM (active) and 11.9 µM (active), respectively. Moreover, the compound was classed as inactive in experiment [5].
